According to PubChem BioAssay AID652126 (The Scripps Research Institute Molecular Screening Center, 2013):
About 3,700 (1%) of roughly 370,000 compounds were called active.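 How the source made its calls: active means activation above the mean over all tested compounds plus 3 SD (cut at about 0.9% in these data); inactive means the rest.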 Shown is part of a subset that was picked to be rich in actives.

What follows are compounds tested on Nuclear hormone receptor DAF-12 (Strongyloides stercoralis) (assay: ssDAF-12 driven luciferase reporter activation – cell-based, luminescence, HEK293, GRIP1 co-expression, lit1-tk-luc, primary screen (AID 652126;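 further: 0% = DMSO-only wells and 100% = 3 µM delta7-dafachronic acid wells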)). Conditions: HEK293 ssDAF-12/GRIP1 lit1-tk-luc reporter, at 6.8 µM, hits give high values, % of 3 µM dafachronic acid response.

SMILES | activation
CCOC(=O)c1c(NC(=S)SC)sc(C(=O)N2CCc3ccccc3C2)c1C | -0.64% (inactive)
COc1cccc(N(C)C(=O)[C@@H](C)[C@@H](O)c2ccc3ccccc3c2)c1 | -1.07% (inactive)
CC12CCC(C(=O)N3CCN(c4ncccn4)CC3)(c3nc4ccccc4nc31)C2(C)C (stereo not given) | -1.52% (inactive)
COc1ccc(NC(=O)c2ccc(OC)cc2)cc1 | 0.92% (active)
O=C(NCCc1ccc(C(F)(F)F)cc1)c1ccc2c(c1)OCO2 | -1.42% (inactive)
COc1ccc(CN2C(=O)N3Cc4cc(OC)ccc4C3CS2(=O)=O)cc1 (stereo not given) | -1.71% (inactive)
Cn1ncc2c(NNC(=O)Cc3cccc4ccccc34)ncnc21 | -1.61% (inactive)
O=C(CSc1nc2ccccc2s1)N=Nc1c(O)[nH]c2ccccc12 | -1.23% (inactive)
CCOC(=O)N1CCC(N2Cc3cccc(C(=O)Nc4ccc(S(=O)(=O)N(CC)CC)cc4)c3C2=O)CC1 | -1.26% (inactive)
CCc1nonc1NC(=O)c1oc2ccc(Cl)cc2c1C | -0.87% (inactive)
COC(=O)[C@]12C[C@H](CC(=O)NCCc3ccccc3OC)C(=O)N(Cc3ccco3)C1=C[C@H](C(C)C)O[C@@H]2C1CC1 | -1.3% (inactive)
COC(=O)C[C@@H]1CC[C@@H]2[C@H](COc3ccc(NC(=O)c4cccc(F)c4)cc3C(=O)N2C)O1 | -1.32% (inactive)
O=C(c1cccc(C(F)(F)F)c1)N1CC[C@H]2[C@H](CCCN2Cc2cc(F)cc(F)c2)C1 | -1.1% (inactive)
Cn1c(SCC(=O)c2cccs2)nnc1-c1ccco1 | -0.1% (inactive)
CC(C)CNS(=O)(=O)CC1NCCc2ccccc21 (stereo not given) | -0.28% (inactive)
CSc1nc2nc3c(c(=O)n2[nH]1)CCC3 | -1.17% (inactive)
Cn1c(-c2ccco2)nc2cc3ccccc3cc21 | 1.86% (active)
Nc1ccccc1/C=N\N=C/c1ccccc1N | 1.95% (active)
CCC1([N+](=O)[O-])COC(c2ccc(C(C)C)cc2)OC1 (stereo not given) | -0.23% (inactive)
CC(C)N1CCCCC(NC(=O)C(C)(C)C)C1=O (stereo not given) | -1.27% (inactive)
COC(=O)[C@@]12CCCCC3=C1N(CCC3)C(=O)[C@H]2CC(=O)NCc1cccc2ccccc12 | -0.9% (inactive)
CCc1ccc(NC(=O)CC2C(=O)NCCN2C(=S)Nc2ccccc2)cc1 (stereo not given) | -1.42% (inactive)
COc1ccc(C(=O)OCCN2CCN(C3CN(Cc4cn(Cc5ccccc5F)nn4)S(=O)(=O)C3)CC2)cc1OC (stereo not given) | -1.83% (inactive)

SMILES | activation
Cc1cc(NS(=O)(=O)c2ccc(NC(=O)CSc3nnc(SCc4ccc(F)cc4)s3)cc2)nc(C)n1 | -1.33% (inactive)
O=C(NC1CCC1)c1ccc(C#Cc2cccc(F)c2)c[n+]1[O-] | -1.07% (inactive)
CCC(=O)c1c(CC)c2n3c1=CC[C@H]3CC(Br)C=2 (stereo not given in full) | -1.9% (inactive)
CCOc1ccc(NC(=O)c2ccc(CSc3nnnn3C)cc2)cc1 | -1.09% (inactive)
Oc1ccc(/C=C/c2c(F)cccc2F)c2cccnc12 | -1.91% (inactive)
COc1cccc(Cn2cc(COC(=O)Nc3ccc(F)cc3)nn2)c1 | -0.68% (inactive)
COc1ccc(-n2c(SCC(=O)OC(C)C)nnc2-c2ccccn2)cc1 | -1.58% (inactive)
O=C(NCCCNC(=O)c1ccccc1Cl)c1cnccn1 | -0.77% (inactive)
Clc1ccc(-c2cc(-c3ccccn3)on2)c(Cl)c1 | 1.28% (active)
CCN(CC)CC(=O)Nc1sc2c(c1C(=O)c1ccccc1C)CCC2 | -1.11% (inactive)
COc1ccccc1Cc1c(-c2ccc(Cl)cc2)nc2c3ccccc3ccn12 | 0.62% (inactive)
Brc1ccc(-c2noc(-c3ccccc3)n2)o1 | 1.12% (active)
COC(=O)C(NC(C)=O)(Nc1nc2c(s1)CCCC2)C(F)(F)F (stereo not given) | -0.86% (inactive)
CC/C(O)=C1\C(=O)CC(C)(C)CC1=NCCc1nc2ccccc2[nH]1 | -1.35% (inactive)
Cc1ccc(-n2c(SCC(=O)Nc3ccc(S(=O)(=O)Nc4nccs4)cc3)nnc2-c2ccccn2)cc1 | -0.88% (inactive)
CCn1c(NC(=O)c2nn(C)cc2Br)nc2ccccc21 | -0.8% (inactive)
COc1ccc(C=C(C#N)C#N)c(CSc2ccccn2)c1 | 2.1% (active)
CC(C)NC(=O)CSc1nnc(COc2ccccc2Cl)o1 | 1.16% (active)
CC(C)(O)C#Cc1ccc(C(=O)N2CCC(C(N)=O)(N3CCCCC3)CC2)cc1 | 1.03% (active)
CCOC(=O)c1csc(NC(=O)C2CCCN(S(=O)(=O)c3ccc(Cl)s3)C2)n1 (stereo not given) | -2.1% (inactive)
CCCC[C@H](C(=O)N(CC)c1ccccc1)[C@@H](O)c1ccc2ccccc2c1 | -1.15% (inactive)
O=C(NCC1COc2ccccc2O1)c1ccc(NC(=O)c2cc(F)ccc2F)cc1 (stereo not given) | -0.55% (inactive)
O=C(CSc1nc2ccccc2s1)NN=Cc1ccc(O)cc1O | -1.4% (inactive)

SMILES | activation
CC(=O)C1(C(=O)Nc2nccs2)CC(c2ccccc2C(F)(F)F)=NO1 (stereo not given) | -1.38% (inactive)
Cc1ccsc1/C=N/NC(=O)Cc1cc(=O)[nH][nH]1 | 1.42% (active)
Clc1ccc(Nc2ccc3ccccc3n2)cc1 | 2.58% (active)
C=CCn1c(SCC(=O)NCC2CCCO2)nc2sc(C)c(C)c2c1=O (stereo not given) | 2.74% (active)
COc1ccc(Br)cc1CN1CCN(C(=O)c2cccc(OC)c2OC)CC1 | -0.37% (inactive)
CCCCn1nc(C(=O)Nc2cccc(C(=O)NC3CC3)c2)c2ccccc2c1=O | -1.7% (inactive)
Cn1c(=NC(=O)c2ccco2)sc2cccc(F)c21 | 2.16% (active)
O=C(c1cc(COc2ccc(F)cc2F)on1)N1CCOCC1 | 0.37% (inactive)
Cc1ccc(NC(=O)CSc2nnc(COc3ccccc3C)o2)cc1 | -1.56% (inactive)
COC(=O)[C@]12C[C@H](CC(=O)NCC34CC5CC(CC(C5)C3)C4)C(=O)N(Cc3ccc(Cl)cc3Cl)C1=C[C@H](COCc1ccccc1)O[C@@H]2C | -0.9% (inactive)
CCN(CC)S(=O)(=O)c1ccc(NC(=O)c2cnc(C)cn2)cc1 | 1.35% (active)
COc1ccccc1Cc1c(-c2ccc(F)cc2)nc2ccc(C)cn12 | 0.07% (inactive)
CC1CCN(c2ccc(S(=O)(=O)Nc3cc(C(=O)O)cc(C(=O)O)c3)cc2[N+](=O)[O-])CC1 | -1.44% (inactive)
COC(=O)[C@]12C[C@H](CC(=O)NCc3cccs3)C(=O)N(CCc3ccc(OC)c(OC)c3)C1=C[C@H](C(C)C)O[C@@H]2C1CC1 | -0.56% (inactive)
O=C(NCc1ccco1)C1CCCN(S(=O)(=O)c2ccc(Cl)s2)C1 (stereo not given) | 0% (inactive)
COC(=O)c1cccc(Cn2ccc3ccc(-c4ccc5ccn(C(=O)c6ccccc6C)c5c4)cc32)c1 | 0.19% (inactive)
CC1CCN(C(=O)COC(=O)c2cc(=O)[nH]c3ccccc23)CC1 | -0.23% (inactive)
CCCNC(=O)Nc1ccc2c(c1)C(=O)N(C)[C@H]1CC[C@H](CC(=O)NCC3CCCCC3)O[C@@H]1CO2 | -1.84% (inactive)
COc1ccc2nc(-c3ccccn3)ccc2c1 | 0.98% (active)
C=CCN1C(=O)[C@H](CC(=O)NCCCN2CCCC2=O)[C@@]2(C(=O)OCC)CCCC=C12 | -0.32% (inactive)
COc1ccc(CN2C/C(=C/c3ccccc3)N3C(=O)C[C@@H](c4ccccc4)N=C23)c(OC)c1 | -1.31% (inactive)
Cc1cccc(-n2c(O)c(C=Nc3ccccc3N)c(=O)[nH]c2=O)c1 | 1.8% (active)
COC(=O)c1cc(S(=O)(=O)N2CCN(C(=O)C3CCCO3)CC2)cn1C (stereo not given) | -1.3% (inactive)

SMILES | activation
Brc1ccc2nc(-c3ccccc3)c(Cc3ccccc3)n2c1 | -0.45% (inactive)
CCCOc1ccc(Oc2c(Cl)cnn(Cc3cccc4ccccc34)c2=O)cc1 | -1.41% (inactive)
Cc1ccccc1CN1CCCCC(NC(=O)c2cccc(C#N)c2)C1=O (stereo not given) | -1.04% (inactive)
COc1ccc(C(=O)OCCN(C)C2CN(Cc3cn(Cc4cccc(C)c4)nn3)S(=O)(=O)C2)cc1OC (stereo not given) | -0.78% (inactive)
COc1ccc([C@H]2CC(=O)C=C(c3ccc(C)cc3)C2)cc1 | -0.86% (inactive)
c1ccc(-c2csc(N3CCc4ccccc4C3)n2)cc1 | 0.8% (inactive)
CN(CCc1ccccc1)c1ccc([N+](=O)[O-])cn1 | -0.22% (inactive)
Fc1ccc2nc(Nc3nc4c(s3)CCCC4)sc2c1 | 1.92% (active)
Cn1c(=O)c2c(nc(NCCNC(=O)c3ccco3)n2Cc2ccccc2F)n(C)c1=O | -0.73% (inactive)
Cc1ccc(SCCC(=O)NC(C(C)C)C(C)C)cc1 | -1.68% (inactive)
CN(CCO)c1cccc2c1S(=O)(=O)N(Cc1cn(Cc3ccc(C(F)(F)F)cc3)nn1)Cc1ccccc1O2 | -0.96% (inactive)
Cc1ccc(NC(=O)Nc2cccc(C(F)(F)F)c2)nc1 | 4.62% (active)
Cc1cc(=O)[nH]c(SCC(=O)Nc2ccc(F)cc2F)n1 | -1.31% (inactive)
NC(=O)C1(N2CCCCC2)CCN(C(=O)c2ccc(C#Cc3ccccc3)o2)CC1 | -1.3% (inactive)
C=CCN1C(=O)[C@H](CC(=O)N2CCN(C(=O)OCC)CC2)[C@@]2(C(=O)OCC)CCCC=C12 | -0.45% (inactive)
O=C(Oc1ccc(-c2nc(-c3ccccn3)no2)cc1)c1ccccc1 | -0.56% (inactive)
Cc1cc(NC(=O)CSCC(=O)NC(C)c2ccccc2)no1 (stereo not given) | -1.09% (inactive)
C[C@@H]1COc2cccc(N3CCCC3)c2S(=O)(=O)N1C | -1.35% (inactive)
O=C(NCCCc1ccccc1)c1cc(COc2c(F)cccc2F)on1 | -0.16% (inactive)
Cc1ccc(-c2nnc(SCC(=O)N/N=C/c3cccs3)n2-c2ccc(C)cc2)cc1 | -0.75% (inactive)
O=C1Nc2ccccc2OC1CC(=O)N1CCCCCCC1 (stereo not given) | -0.55% (inactive)
